From PubChem BioAssay (EPA / NIEHS)
Results filed as inconclusive are left out. Calls of active or inactive are those of the source. The calls were made as follows, unless noted: active = hit-call score of the fitted dose curve at least 0.9, where 1 is the maximum; inconclusive = response in the unintended direction; inactive = score below 0.9.

Experiments:
[1] = ATG_TAL_CIS: Attagene CIS-FACTORIAL HepG2 Assay for human TAL Basal Promoter (AID 2282966; active = hit-call score of the fitted dose curve at least 0.9, where 1 is the maximum; inactive = score below 0.9;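 also: background control endpoint measuring basal TAL promoter reporter mRNA not a specific factor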); conditions: HepG2 Attagene cis-factorial TAL promoter reporter; actives raise or lower the signal
In short: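 Human hepatoma HepG2 cells, transfected with promoter-regulated reporter units, were treated 24 h. Reporter transcript levels, measured through RT-PCR and capillary electrophoresis, were fitted for gain or loss relative to DMSO.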

[2] = ATG_VDRE_CIS: Attagene CIS-FACTORIAL HepG2 Assay for human Vitamin D Receptor Element (VDRE) (AID 2282968; active = hit-call score of the fitted dose curve at least 0.9, where 1 is the maximum; inactive = score below 0.9); conditions: HepG2 VDRE cis-reporter transcription, actives raise or lower the signal
In short: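 Transfected HepG2 reporter cells, chemical treatment 24 h. RNA isolated, cDNA amplified with reporter-specific primers, products analysed by capillary electrophoresis. Endpoint fitted in both directions versus DMSO.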

[3] = target: X-box-binding protein 1 (Homo sapiens) (UniProt P17861); experiment: ATG_Xbp1_CIS: Attagene CIS-FACTORIAL HepG2 Assay for human X-box Binding Protein 1 (XBP1) (AID 2282972; active = hit-call score of the fitted dose curve at least 0.9, where 1 is the maximum; inactive = score below 0.9); conditions: HepG2 XBP1 cis-element reporter, Attagene multiplex; actives raise or lower the signal
In short: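 Multiplexed cis-reporter readout in transfected HepG2 liver cells. Exposure lasted 24 hours. Activity in either direction was fitted against DMSO as negative control and baseline.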

[4] = target: Hepatocyte nuclear factor 4-alpha (Homo sapiens) (UniProt P41235); experiment: ATG_HNF4a_TRANS: Attagene TRANS-FACTORIAL HepG2 Assay for human Hepatocyte Nuclear Factor 4 alpha (HNF4a) (AID 2282982); conditions: HepG2 HNF4a transactivation reporter, mRNA readout
In short: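 Using HepG2 liver cells transfected with GAL4-UAS reporter units, chemical-induced mRNA increases were assessed after 24 hours. Fluorescent RT-PCR fragments were separated by capillary electrophoresis and compared with DMSO negative controls.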

[5] = ATG_M_06_TRANS: Attagene TRANS-FACTORIAL HepG2 Assay for M06 Transcription Factor (Internal Marker) (AID 2282983); conditions: HepG2 Attagene TRANS M06 internal marker reporter
In short: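 Multi-reporter-transfected HepG2, 24 h treatment; reporter transcripts quantified via RT-PCR, primer-extension labelling and CE. DMSO-normalized gain-of-signal fit.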

[6] = target: Nuclear receptor subfamily 4 group A member 2 (Homo sapiens) (UniProt P43354); experiment: ATG_NURR1_TRANS: Attagene TRANS-FACTORIAL HepG2 Assay for human Nuclear Receptor Related Protein 1 (NURR1) (AID 2282985); conditions: HepG2 Attagene TRANS reporter, mRNA readout
In short: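 Chimeric NR-Gal4 proteins were expressed in human HepG2 cells bearing GAL4-UAS reporter units, and induced reporter mRNA was quantified 24 h post-dosing by RT-PCR and capillary electrophoresis.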

[7] = target: Transcriptional activator Myb (Homo sapiens) (UniProt P10242); experiment: ATG_Myb_CIS: Attagene CIS-FACTORIAL HepG2 Assay for human Myeloblastosis (Myb) Proto-Oncogene Transcription Factor (AID 2282986; active = hit-call score of the fitted dose curve at least 0.9, where 1 is the maximum; inactive = score below 0.9); conditions: HepG2 Attagene CIS-FACTORIAL Myb reporter transcription; actives raise or lower the signal
In short: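 Reporter mRNA is quantified by RT-PCR and capillary electrophoresis 24 h after dosing HepG2 cells transfected with cis-regulated reporter units, which track endogenous transcription factor activity. Gain and loss of signal are fitted versus DMSO baseline.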

[8] = target: Nuclear respiratory factor 1 (Homo sapiens) (UniProt Q16656); experiment: ATG_NRF1_CIS: Attagene CIS-FACTORIAL HepG2 Assay for human Nuclear Respiratory Factor 1 (NRF1) Orphan Gene (AID 2282987; active = hit-call score of the fitted dose curve at least 0.9, where 1 is the maximum; inactive = score below 0.9); conditions: HepG2 NRF1 cis-element reporter, Attagene multiplex; actives raise or lower the signal
In short: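 Endogenous NRF1-driven reporter transcription in transfected HepG2 cells after 24 h treatment. Readout: RT-PCR products, 6-FAM labelled and resolved by capillary electrophoresis; changes fitted both directions relative to DMSO.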

[9] = target: Glucocorticoid receptor (Homo sapiens) (UniProt P04150); experiment: ATG_GR_TRANS: Attagene TRANS-FACTORIAL HepG2 Assay for human Glucocorticoid Receptor (GR) (AID 2282978); conditions: HepG2 Attagene TRANS GR reporter, mRNA transcription;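 also: activators score as hits since higher reporter transcript over DMSO is fitted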
In short: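 Readout is reporter transcript from a chimeric GR-Gal4 acting on GAL4-UAS in transfected human HepG2 liver cells after 24 h exposure, quantified by RT-PCR and capillary electrophoresis. Activation fitted upward against DMSO.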

[10] = target: Bile acid receptor (Homo sapiens) (UniProt Q96RI1); experiment: ATG_FXR_TRANS: Attagene TRANS-FACTORIAL HepG2 Assay for Farnesoid X Receptor (FXR) (AID 2282979); conditions: HepG2 Attagene TRANS FXR-GAL4 reporter transcription;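 also: hits raise reporter mRNA above DMSO so AC50 marks FXR activation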
In short: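 After 24 h chemical treatment of transfected HepG2 cells, GAL4-UAS reporter transcripts driven by an exogenous FXR-GAL4 fusion were measured by RT-PCR and capillary electrophoresis. Increases over DMSO were fitted.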

[11] = target: Oxysterols receptor LXR-beta (Homo sapiens) (UniProt P55055); experiment: ATG_LXRb_TRANS: Attagene TRANS-FACTORIAL HepG2 Assay for human Liver X Receptor beta (LXRb) (AID 2282981); conditions: HepG2 Attagene TRANS GAL4-LXRb reporter, mRNA
In short: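 Liver-derived HepG2 cells transfected with Gal4-responsive reporters were dosed for 24 h. Activation was scored as rise in reporter mRNA, by RT-PCR and capillary electrophoresis, above DMSO baseline.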

[12] = ATG_M_32_TRANS: Attagene TRANS-FACTORIAL HepG2 Assay for M32 Transcription Factor (Internal Marker) (AID 2282984); conditions: HepG2 Attagene TRANS M32 internal marker reporter
In short: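 Fluorescence-detected mRNA induction, HepG2 liver cells, 24 h after dosing. Multiple GAL4-UAS reporter units introduced by transient transfection; background-control endpoint analysed for gain of signal against DMSO.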

[13] = target: Estrogen receptor (Homo sapiens) (UniProt P03372); experiment: ATG_ERa_TRANS: Attagene TRANS-FACTORIAL HepG2 Assay for human Estrogen Receptor alpha (ERa) (AID 2282970); conditions: HepG2 Attagene TRANS ERa GAL4 reporter, mRNA
In short: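 Signal derives from fluorescence of labelled reporter PCR fragments separated by capillary electrophoresis. HepG2 cells transiently carrying multiple GAL4-UAS reporter units were treated 24 hours, and induction above DMSO baseline was fitted as activity.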

[14] = ATG_M_19_TRANS: Attagene TRANS-FACTORIAL HepG2 Assay for M19 Transcription Factor (Internal Marker) (AID 2282974); conditions: HepG2 Attagene TRANS-FACTORIAL M19 internal marker reporter
In short: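 Background-control readout: after 24 h chemical exposure of transfected HepG2 carrying GAL4-driven reporter units, RNA was reverse-transcribed, amplified, fluorescently labeled and sized by capillary electrophoresis; gain-of-signal fit against DMSO.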

[15] = target: Nuclear receptor subfamily 1 group I member 3 (Homo sapiens) (UniProt Q14994); experiment: ATG_CAR_TRANS: Attagene TRANS-FACTORIAL HepG2 Assay for human Constitutive Androstane Receptor (CAR) (AID 2282969); conditions: HepG2 Attagene TRANS-FACTORIAL CAR reporter;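 also: activators raise reporter mRNA above DMSO so AC50 marks induction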
In short: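 Steps: transient transfection of HepG2 with multiple GAL4-UAS reporter units; 24 h compound incubation; RNA isolation, RT-PCR, 6-FAM primer extension, HpaI digest; capillary electrophoresis. Gain-of-signal relative to DMSO negative control.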

[16] = target: Steroid hormone receptor ERR1 (Homo sapiens) (UniProt P11474); experiment: ATG_ERRa_TRANS: Attagene TRANS-FACTORIAL HepG2 Assay for human Estrogen-Related Receptor alpha (ERRa) (AID 2282971); conditions: HepG2 Attagene TRANS reporter, ERRa transactivation
In short: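 Signal gain relative to DMSO for an ERRa-Gal4 chimeric receptor, read as reporter mRNA by RT-PCR/capillary electrophoresis. Human HepG2 liver cells, transient multiplex reporter transfection, 24 h chemical exposure.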

[17] = ATG_GAL4_TRANS: Attagene TRANS-FACTORIAL HepG2 Assay for GAL4 (Internal Marker) (AID 2282976); conditions: HepG2 Attagene TRANS GAL4 internal marker reporter
In short: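 Liver HepG2 line bearing multiplexed GAL4-UAS reporter constructs; 24 h chemical treatment. Transcripts were quantified as fluorescent fragments on capillary electrophoresis after RT-PCR and HpaI cut, with activity fitted upward from DMSO.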

[18] = target: Oxysterols receptor LXR-alpha (Homo sapiens) (UniProt Q13133); experiment: ATG_LXRa_TRANS: Attagene TRANS-FACTORIAL HepG2 Assay for human Liver X Receptor alpha (LXRa) (AID 2282980); conditions: HepG2 Attagene TRANS reporter, LXRa transactivation
In short: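 In this multiplexed TRANS system, compounds act on HepG2 cells carrying GAL4-UAS reporter units and a receptor-GAL4 fusion for 24 h. Induced reporter RNA is amplified, fluorescently labelled and sized by capillary electrophoresis, with DMSO as baseline.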

[19] = target: Estrogen-related receptor gamma (Homo sapiens) (UniProt P62508); experiment: ATG_ERRg_TRANS: Attagene TRANS-FACTORIAL HepG2 Assay for human Estrogen-Related Receptor gamma (ERRg) (AID 2282977); conditions: HepG2 Attagene TRANS reporter, ERRg transactivation;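 also: hits increase reporter signal over DMSO so potencies reflect activators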
In short: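 Exogenous NR-Gal4 chimera activity was assessed in HepG2 cells bearing transfected GAL4-UAS reporters. After 24 h dosing, total RNA underwent RT-PCR, fluorescent primer extension and HpaI digestion before capillary electrophoresis, with gain of signal scored against DMSO.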

Bile acid receptor (Homo sapiens), sequence (Q96RI1 whole entry, looked up, the tested form may be a part): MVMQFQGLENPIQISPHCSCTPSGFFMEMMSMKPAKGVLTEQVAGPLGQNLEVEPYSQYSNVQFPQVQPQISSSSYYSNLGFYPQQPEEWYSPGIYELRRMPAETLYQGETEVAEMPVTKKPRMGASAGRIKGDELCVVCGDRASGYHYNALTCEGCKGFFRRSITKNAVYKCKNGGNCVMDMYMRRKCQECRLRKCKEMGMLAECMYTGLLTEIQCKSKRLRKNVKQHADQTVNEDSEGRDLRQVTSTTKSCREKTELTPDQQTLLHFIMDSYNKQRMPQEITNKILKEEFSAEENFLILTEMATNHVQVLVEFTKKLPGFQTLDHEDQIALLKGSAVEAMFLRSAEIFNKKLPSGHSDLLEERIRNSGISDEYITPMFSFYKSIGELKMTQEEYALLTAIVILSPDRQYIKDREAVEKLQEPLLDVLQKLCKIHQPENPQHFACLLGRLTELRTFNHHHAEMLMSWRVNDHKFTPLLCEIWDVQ
Glucocorticoid receptor (Homo sapiens), sequence (P04150 whole entry, looked up, the tested form may be a part): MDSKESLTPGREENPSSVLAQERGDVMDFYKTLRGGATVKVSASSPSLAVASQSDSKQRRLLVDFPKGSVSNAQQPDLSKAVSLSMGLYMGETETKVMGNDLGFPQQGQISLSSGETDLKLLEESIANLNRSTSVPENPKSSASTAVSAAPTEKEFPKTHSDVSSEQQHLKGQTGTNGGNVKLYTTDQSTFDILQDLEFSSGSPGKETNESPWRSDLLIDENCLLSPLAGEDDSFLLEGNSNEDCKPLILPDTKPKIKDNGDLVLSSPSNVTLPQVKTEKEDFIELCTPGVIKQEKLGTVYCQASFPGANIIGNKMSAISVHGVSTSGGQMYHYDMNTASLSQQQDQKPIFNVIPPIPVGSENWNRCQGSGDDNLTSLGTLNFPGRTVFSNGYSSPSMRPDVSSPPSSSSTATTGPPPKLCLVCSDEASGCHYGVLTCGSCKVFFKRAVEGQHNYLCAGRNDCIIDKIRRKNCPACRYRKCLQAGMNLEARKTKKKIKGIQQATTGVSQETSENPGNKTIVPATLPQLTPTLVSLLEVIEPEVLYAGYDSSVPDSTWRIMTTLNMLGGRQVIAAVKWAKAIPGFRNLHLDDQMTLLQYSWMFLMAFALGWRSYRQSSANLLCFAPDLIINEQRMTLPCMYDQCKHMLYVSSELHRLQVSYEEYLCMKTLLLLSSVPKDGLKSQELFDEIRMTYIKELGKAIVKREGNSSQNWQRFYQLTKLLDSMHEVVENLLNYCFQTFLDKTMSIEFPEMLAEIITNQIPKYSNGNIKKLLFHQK
Transcriptional activator Myb (Homo sapiens), sequence (P10242 whole entry, looked up): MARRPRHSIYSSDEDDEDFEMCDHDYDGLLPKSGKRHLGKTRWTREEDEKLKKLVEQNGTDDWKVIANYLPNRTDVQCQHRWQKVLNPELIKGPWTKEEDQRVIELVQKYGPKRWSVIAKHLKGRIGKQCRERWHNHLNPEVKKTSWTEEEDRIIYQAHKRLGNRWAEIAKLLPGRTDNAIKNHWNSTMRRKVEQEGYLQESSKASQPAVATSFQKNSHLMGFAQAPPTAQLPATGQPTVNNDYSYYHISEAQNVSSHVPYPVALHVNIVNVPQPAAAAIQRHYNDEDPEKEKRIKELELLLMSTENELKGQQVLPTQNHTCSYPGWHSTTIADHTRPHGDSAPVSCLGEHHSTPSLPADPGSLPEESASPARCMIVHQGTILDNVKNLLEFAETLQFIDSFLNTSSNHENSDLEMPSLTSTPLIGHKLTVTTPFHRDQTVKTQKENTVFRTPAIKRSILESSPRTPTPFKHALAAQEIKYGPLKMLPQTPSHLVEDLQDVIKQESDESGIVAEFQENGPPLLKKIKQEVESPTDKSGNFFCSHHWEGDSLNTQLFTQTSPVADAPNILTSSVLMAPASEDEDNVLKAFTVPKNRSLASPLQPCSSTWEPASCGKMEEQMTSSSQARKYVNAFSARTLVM
X-box-binding protein 1 (Homo sapiens), sequence (P17861 whole entry, looked up): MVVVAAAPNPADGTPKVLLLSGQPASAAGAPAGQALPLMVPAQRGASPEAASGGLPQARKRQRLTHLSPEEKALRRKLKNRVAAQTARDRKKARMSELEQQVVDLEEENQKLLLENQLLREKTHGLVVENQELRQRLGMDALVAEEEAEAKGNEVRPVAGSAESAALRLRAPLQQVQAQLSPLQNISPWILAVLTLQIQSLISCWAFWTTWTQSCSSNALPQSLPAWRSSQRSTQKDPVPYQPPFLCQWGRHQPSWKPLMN
Oxysterols receptor LXR-alpha (Homo sapiens), sequence (Q13133 whole entry, looked up, the tested form may be a part): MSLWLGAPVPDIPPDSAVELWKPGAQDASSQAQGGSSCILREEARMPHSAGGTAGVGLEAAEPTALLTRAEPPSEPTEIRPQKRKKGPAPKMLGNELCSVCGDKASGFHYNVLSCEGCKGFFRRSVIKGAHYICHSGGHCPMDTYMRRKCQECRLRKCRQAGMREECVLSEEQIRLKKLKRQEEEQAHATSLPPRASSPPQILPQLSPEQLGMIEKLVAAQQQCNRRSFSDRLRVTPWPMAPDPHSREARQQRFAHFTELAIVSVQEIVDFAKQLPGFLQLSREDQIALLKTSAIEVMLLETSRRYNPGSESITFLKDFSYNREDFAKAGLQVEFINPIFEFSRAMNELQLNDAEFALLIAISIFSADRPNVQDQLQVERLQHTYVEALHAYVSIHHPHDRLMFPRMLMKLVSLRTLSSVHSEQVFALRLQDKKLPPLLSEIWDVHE
Oxysterols receptor LXR-beta (Homo sapiens), sequence (P55055 whole entry, looked up, the tested form may be a part): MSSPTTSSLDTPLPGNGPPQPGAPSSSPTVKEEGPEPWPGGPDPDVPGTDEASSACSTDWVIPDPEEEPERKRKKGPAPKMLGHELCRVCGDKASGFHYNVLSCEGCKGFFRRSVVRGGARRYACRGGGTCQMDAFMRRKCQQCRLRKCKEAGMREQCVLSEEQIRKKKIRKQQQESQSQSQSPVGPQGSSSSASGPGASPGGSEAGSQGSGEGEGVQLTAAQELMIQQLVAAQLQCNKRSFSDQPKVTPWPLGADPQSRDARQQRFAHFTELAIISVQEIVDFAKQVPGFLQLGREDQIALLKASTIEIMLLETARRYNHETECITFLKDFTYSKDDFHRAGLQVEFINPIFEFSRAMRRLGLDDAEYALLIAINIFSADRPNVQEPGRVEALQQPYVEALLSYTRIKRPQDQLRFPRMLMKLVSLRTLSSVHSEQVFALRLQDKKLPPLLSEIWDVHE
Nuclear respiratory factor 1 (Homo sapiens), sequence (Q16656 whole entry, looked up): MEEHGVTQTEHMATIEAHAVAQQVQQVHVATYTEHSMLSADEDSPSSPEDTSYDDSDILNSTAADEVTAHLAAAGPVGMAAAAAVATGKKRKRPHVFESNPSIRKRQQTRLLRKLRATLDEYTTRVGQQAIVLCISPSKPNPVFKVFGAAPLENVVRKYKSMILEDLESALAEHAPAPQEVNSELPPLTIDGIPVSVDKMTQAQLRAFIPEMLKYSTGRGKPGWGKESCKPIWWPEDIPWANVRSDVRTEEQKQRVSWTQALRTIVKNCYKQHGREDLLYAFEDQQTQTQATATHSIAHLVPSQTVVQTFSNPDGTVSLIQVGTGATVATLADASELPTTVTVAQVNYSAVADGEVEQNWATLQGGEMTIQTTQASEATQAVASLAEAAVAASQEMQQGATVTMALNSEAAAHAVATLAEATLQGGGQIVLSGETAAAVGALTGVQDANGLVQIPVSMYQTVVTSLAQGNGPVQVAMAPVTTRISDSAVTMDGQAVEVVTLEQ
Nuclear receptor subfamily 4 group A member 2 (Homo sapiens), sequence (P43354 whole entry, looked up, the tested form may be a part): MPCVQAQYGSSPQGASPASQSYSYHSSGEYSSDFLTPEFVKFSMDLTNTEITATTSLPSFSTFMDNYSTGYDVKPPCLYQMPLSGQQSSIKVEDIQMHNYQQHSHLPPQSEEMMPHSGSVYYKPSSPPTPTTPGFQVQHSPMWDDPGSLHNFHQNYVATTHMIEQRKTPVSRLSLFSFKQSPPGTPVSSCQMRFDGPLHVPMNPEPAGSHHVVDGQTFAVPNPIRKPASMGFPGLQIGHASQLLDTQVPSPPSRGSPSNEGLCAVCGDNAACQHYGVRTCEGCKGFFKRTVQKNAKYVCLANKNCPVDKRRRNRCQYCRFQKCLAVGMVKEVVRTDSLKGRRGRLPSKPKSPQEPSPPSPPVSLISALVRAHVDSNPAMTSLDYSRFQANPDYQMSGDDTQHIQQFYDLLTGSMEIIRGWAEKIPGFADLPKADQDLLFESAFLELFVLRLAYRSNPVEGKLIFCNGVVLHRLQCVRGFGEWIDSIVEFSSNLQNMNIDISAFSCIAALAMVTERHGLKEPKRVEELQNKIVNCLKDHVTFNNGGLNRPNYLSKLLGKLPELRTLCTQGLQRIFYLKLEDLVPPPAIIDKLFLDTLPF
Hepatocyte nuclear factor 4-alpha (Homo sapiens), sequence (P41235 whole entry, looked up, the tested form may be a part): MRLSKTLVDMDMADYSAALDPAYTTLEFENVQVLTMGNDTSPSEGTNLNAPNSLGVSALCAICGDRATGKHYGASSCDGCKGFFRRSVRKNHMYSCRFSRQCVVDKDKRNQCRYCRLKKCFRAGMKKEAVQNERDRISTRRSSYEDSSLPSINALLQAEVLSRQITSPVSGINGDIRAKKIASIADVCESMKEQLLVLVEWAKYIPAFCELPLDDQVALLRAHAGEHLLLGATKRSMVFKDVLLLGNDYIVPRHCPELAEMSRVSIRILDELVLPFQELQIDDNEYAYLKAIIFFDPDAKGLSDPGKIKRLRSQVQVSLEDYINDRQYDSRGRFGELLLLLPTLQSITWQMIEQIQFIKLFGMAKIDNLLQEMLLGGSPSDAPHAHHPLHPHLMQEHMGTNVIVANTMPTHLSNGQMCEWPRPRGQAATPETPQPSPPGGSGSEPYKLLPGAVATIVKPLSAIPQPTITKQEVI
Nuclear receptor subfamily 1 group I member 3 (Homo sapiens), sequence (Q14994 whole entry, looked up, the tested form may be a part): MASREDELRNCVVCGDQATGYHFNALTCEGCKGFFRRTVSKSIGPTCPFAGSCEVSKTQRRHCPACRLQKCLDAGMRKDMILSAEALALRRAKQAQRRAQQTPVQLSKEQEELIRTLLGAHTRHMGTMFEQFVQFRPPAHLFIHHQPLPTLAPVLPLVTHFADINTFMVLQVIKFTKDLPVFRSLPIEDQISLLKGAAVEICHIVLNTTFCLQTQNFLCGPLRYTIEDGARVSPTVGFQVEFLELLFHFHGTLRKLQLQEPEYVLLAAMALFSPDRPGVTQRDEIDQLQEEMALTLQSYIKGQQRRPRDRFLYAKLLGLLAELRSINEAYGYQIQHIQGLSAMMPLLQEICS

SMILES: CC(=O)Nc1ccc(C(=O)CCl)cc1
- outcome [1]: inactive
- AC50 [2]: 8.84 µM (active)
- AC50 [3]: 7.85 µM (active)
- outcome [4]: inactive
- outcome [5]: inactive
- outcome [6]: inactive
- outcome [7]: inactive
- outcome [8]: inactive

SMILES: O=C(CC(=O)c1ccccc1)c1ccccc1
- outcome [1]: inactive
- outcome [2]: inactive
- AC50 [3]: 45.1 µM (active)
- outcome [9]: inactive
- outcome [10]: inactive
- outcome [11]: inactive
- outcome [5]: inactive
- outcome [12]: inactive
- outcome [6]: inactive
- AC50 [7]: 100 µM (active)

SMILES: CCCCC1(COC(=O)CCC(=O)O)C(=O)N(c2ccccc2)N(c2ccccc2)C1=O
- outcome [1]: inactive
- outcome [2]: inactive
- outcome [13]: inactive
- outcome [3]: inactive
- outcome [5]: inactive
- outcome [6]: inactive
- outcome [7]: inactive
- outcome [8]: inactive

SMILES: CCCCCCCCCCCCS(=O)(=O)Cl
- outcome [1]: inactive
- outcome [2]: inactive
- outcome [3]: inactive
- outcome [14]: inactive
- outcome [9]: inactive
- outcome [10]: inactive
- outcome [4]: inactive
- outcome [12]: inactive
- outcome [7]: inactive
- outcome [8]: inactive

SMILES: Cc1ccc(S(=O)(=O)Oc2ccc(N=Nc3ccc(-c4ccc(N=Nc5c(O)ccc6cc(S(=O)(=O)O)cc(S(=O)(=O)O)c56)c(C)c4)cc3C)cc2)cc1
- outcome [1]: inactive
- AC50 [2]: 14.1 µM (active)
- outcome [15]: inactive
- outcome [16]: inactive
- outcome [3]: inactive
- outcome [14]: inactive
- outcome [17]: inactive
- outcome [9]: inactive
- outcome [10]: inactive
- outcome [18]: inactive
- outcome [11]: inactive
- outcome [12]: inactive
- outcome [6]: inactive
- outcome [7]: inactive
- outcome [8]: inactive

SMILES: Cc1cc(=O)oc2cc(N(C)C)ccc12
- outcome [1]: inactive
- outcome [2]: inactive
- outcome [3]: inactive
- outcome [17]: inactive
- outcome [9]: inactive
- outcome [10]: inactive
- outcome [18]: inactive
- outcome [11]: inactive
- outcome [5]: inactive
- outcome [12]: inactive
- outcome [7]: inactive
- outcome [8]: inactive

SMILES: CCC1(c2ccccc2)C(=O)NCNC1=O
- outcome [1]: inactive
- outcome [2]: inactive
- outcome [3]: inactive
- outcome [9]: inactive
- outcome [10]: inactive
- outcome [11]: inactive
- outcome [4]: inactive
- outcome [5]: inactive
- outcome [12]: inactive
- outcome [7]: inactive
- outcome [8]: inactive

SMILES: O=C1CCCC=CCCCCCCCCCC1
- outcome [1]: inactive
- AC50 [2]: 18.4 µM (active)
- AC50 [3]: 55.6 µM (active)
- outcome [10]: inactive
- outcome [18]: inactive
- outcome [5]: inactive
- AC50 [6]: 26.5 µM (active)
- outcome [7]: inactive
- outcome [8]: inactive

SMILES: O=C(Nc1ccc([N+](=O)[O-])cc1)Nc1ccc([N+](=O)[O-])cc1 (tested in a mixture with another compound)
- outcome [1]: inactive
- outcome [2]: inactive
- outcome [3]: inactive
- outcome [9]: inactive
- outcome [10]: inactive
- outcome [18]: inactive
- outcome [11]: inactive
- outcome [5]: inactive
- outcome [12]: inactive
- outcome [7]: inactive
- outcome [8]: inactive

SMILES: COc1ccc(COC(C)=O)cc1
- outcome [1]: inactive
- outcome [2]: inactive
- outcome [15]: inactive
- outcome [16]: inactive
- outcome [3]: inactive
- outcome [14]: inactive
- outcome [19]: inactive
- outcome [10]: inactive
- outcome [11]: inactive
- outcome [4]: inactive
- outcome [5]: inactive
- outcome [6]: inactive
- outcome [7]: inactive
- outcome [8]: inactive
